Experimental data taken from the supplement of paper PMC12632987.
In all, about 1,800 sequences were measured (“median log2 fold change of GCK-ALFA target abundance (FLAG IP / Myc IP barcode read proportion)”: median about 0.14, lowest 2% from about -0.84 on). The full list was thinned out, with the lowest values kept by preference.

B1: traf2_out_3_89_2284 (protein)
chain: SHHMEALIEEARKIAEAYAKGFRKSLTFVAKQMVAEGHSLETLEGVANAAKTALVEEFRESLKERGLDEETIKEIVEELRKKLDEIVKEVIAEAKKARAA
B2: traf2_out_6_156_2424 (protein)
chain: MLEKIIKEAEEKIKKEIKKLAEASEEKKIKYISDIAGAVYKALQKMREAGASVEEIKEAIERLKKVAEKEAKKAGLDKDTRDLLLASINAVGEVALREAK
B3: traf2_out_1_158_908 (protein)
chain: STDVSTLHAVATSIAEVYAEEAKERGLEKAAELLKKLKKEIEKLYEANKDASLEEMAAKVLELIKKFEEESKSFDPETREFVEIAFRQIRSGILQVVKLA
B4: traf2_out_5_63_2366 (protein)
chain: SAAEEERRRLREEARLIEAAIRAVIDGREEEARRLLAEAEARGIDWRTVALYFRGMARALRLQNEPQEKIERMERAAEEARARAEAAAAAAAAAAAAAAA
B5: traf2_out_20_38_2025 (protein)
chain: SEEEEEEKKLEELIKVANDAYDAATAEIAALKAEGKSVEEIAEWAKEKIKEILDKVGLEEEKEELIADVDRVLDSPDALTLIARILARAVAKAKQKELQE
B6: traf2_out_20_3_2078 (protein)
chain: SELEAELERELDRALALLRQAAARADPETAARLDALIARLRASRELSIEDRLVAISAVRREVRALAEEARAAGRADLAALLDAAADALNRAAQLAYEILE
B7: traf2_out_17_178_1662 (protein)
chain: SKEEERKKISELTDELIDLAEDAAERMLELAEKEGDVSEEELEELREARRRGSATDVLALGERLIPKLKNSEELGALLEEFKARYRELSKEIAEAYERYE
B8: traf2_out_1_27_1014 (protein)
chain: SDEELTKLIKETDKKIAEVSLEEAKKVVKEALKEAAKLGPEDAMVLANTLIASQLDEERLKAIAEAAVEAFKELGFPEEDIERLKRIAESVLKLNKKVLA
B9: traf2_out_11_104_655 (protein)
chain: LTREQAREFNDFAMEARDRAREIAEAVAAELEARGHTEEAARVRALLNDPGAGISSFRNLLEELKPRLDAESRKVADAAIEELRRLQREVSEKLNELLAK
B10: traf2_out_20_3_2147 (protein)
chain: EELERELAEELERAKALLAEAAALADPETAARLEALRERLEASRALSPSDQLVVVSEVRREVRLLAQEARAAGDEELAALLEEAAAALNRAANLLMRIIE
B11: traf2_out_13_95_1174 (protein)
chain: EEEKTKKEREIASEAYDEREEVMTAYKEAVVALLGDPAAAALMDEVVRNMNEFTLEHATAQLVAAHPEKAAELQALRDEALAKMKEINKKYTEKLNEIEK
B12: traf2_out_14_149_1247 (protein)
chain: SHMAETLRAAAELNERIAKALEEILKLLEAGKLEEAKAALEAAIKEAEALGEELGVTTSGIFEMEHILKLLKEDPEEAKKAVKEAAERARDAAEVLRSIA
B13: traf2_out_17_162_1536 (protein)
chain: SPEDERLAELQKRLEELEKKLEELEKKLKNIEKLSKEELTDLLVEASELRREARELAEELRELAEKTGSPEAEELRERAEELAEKLQRIANEIYKELEKK
B14: traf2_out_17_178_1708 (protein)
chain: TKEEARKRISEATDEMIDLAEEAAARLLEIAEREGSLSPEELAALRRARRLGSARTTIALMERAIPRLRSAEEVRALLEELKARYRELSKEIAEALEKYE
B15: traf2_out_5_192_2336 (protein)
chain: SAEEEARERRLRERAEEILREAEERAKKISERTGLDYATVLATLAFSRVVARAESAEEARLMLDYIVEMITARDPSWAPIAEGEKAAALRAIDAIEAAEP
B16: traf2_out_20_38_2023 (protein)
chain: SMEEEEEEKLKELVEVANKAYDEYSAKFAKWKAEGKTVEEIAEEVKKEIRELLSKAGLEEEAEILIEDVDLALKSPNAERLLIRTLARAVALVKQKELQK
B17: traf2_out_13_95_1070 (protein)
chain: TRELARRINELADRAEERALALLAAAQAELADDPEAVAVLDEAARLAETRGIRAAIALLREAQAAHPEHREAFDALIAELEEIRRELGREVAKLIKEAEE
B18: traf2_out_6_156_2375 (protein)
chain: MLEKILEEAKKKIEELIKELAKASEEKKIAYISRIAGAVYRALQRMREAGASVEEIKKAVEELKKVAEEKAKEAGLDQDTIDLLLASIDAVGKVALEEAK
B19: traf2_out_17_178_1676 (protein)
chain: TKEEKRKKISELTDKYIDLAEATAARLLALAEAEGFMTPEELAALRAAQRRGNGRLVEALLERAIPRSPRAAEVAALLADYRARSRELAKEIAKALEEYE
B20: traf2_out_6_156_2412 (protein)
chain: MVEEILEKALEKVEELIKELAKASEEKKIAYISKIAGTAYRALQELREAGASLEEIEAFAEEFKKRTEELLKEAGLPEDTINLVLSALNAVFDVAIAEAK
B21: traf2_out_11_155_735 (protein)
chain: EEKQKLIQEMNDKIMELFEEARRRALEIARRAAERHPEHREEIEAAIEESKGFSYRSFILEMIRLFRELGLEEEAEELERLLEETQRKASKIVIETEKKL
B22: traf2_out_17_162_1539 (protein)
chain: SPTEERLEELERRLERLEEELKKLKEKSEKLDELSKEEISDLLVEVSELRREALRLAEELRRLAEETGSPRARELEERAERLAEELQRIANKIYKELEKK
B23: traf2_out_11_155_726 (protein)
chain: SKFKEAQNKIVDFNLEVGDELLKKVEEIIKEIEKEDPEVAKKLREVVEKYKKFSNRSAARAAIDLLREEGYEEYAERLEKALEEAQRKMSKKTQEIEKEL
B24: traf2_out_6_3_2520 (protein)
chain: MEESIRRDARTVLENMGITTAEQLKRLVEANVNAVKKLVSRPDVDEADLAGARSVLALTRAMVDVAAETLPDLTPEQVAEMKALIKEAEELVEKKRKELE
B25: traf2_out_6_3_2516 (protein)
chain: MEESIRKDAETVLENMGITTAEQLKRLVKAEVNAVKKLVSRKDVDEADLAGAESVLNLTRAMVEVAYEKLPDLTEEQKKEMLALIKEAEELVKKKRKELE
B26: traf2_out_18_3_1943 (protein)
chain: KEEELKKISEEIDKIIDEVTARAREELDRLLAEHPELAAEAEALRADLDAGAGPFGILDELARLWERAGAADEAAAARAFLREKRKKLQELVDKYEELRK
B27: traf2_out_13_95_1132 (protein)
chain: SAETAKKIMEIADKMLDEILAILEELLKKAEAAGVGVEEIQKAIHLAEHHSVNEAIHLLRELAKKHPEFKAELEAAIAKIEAIREKAGREVAKILKEAAE
B28: traf2_out_1_27_1022 (protein)
chain: SDEEFTRLIRETDRKIAEVDLEEQKKVVKEALKEAAKWGLGDARMLARTLVASQNDEERQEAIKEASLEAFKELGAPEEVIEELERVFNSIIERKKKVLA
B29: traf2_out_18_167_1872 (protein)
chain: SAELKKKREELTDELVRYSTIRRALLLILEALKRSREEARRLLEEYVEKYPDSEVLREALEVFETKSDEEFRKFLEEKAEELQKEANEKYKELEELEKEE

Molecular target: T1, TRAF2, Q12933
T1 chain: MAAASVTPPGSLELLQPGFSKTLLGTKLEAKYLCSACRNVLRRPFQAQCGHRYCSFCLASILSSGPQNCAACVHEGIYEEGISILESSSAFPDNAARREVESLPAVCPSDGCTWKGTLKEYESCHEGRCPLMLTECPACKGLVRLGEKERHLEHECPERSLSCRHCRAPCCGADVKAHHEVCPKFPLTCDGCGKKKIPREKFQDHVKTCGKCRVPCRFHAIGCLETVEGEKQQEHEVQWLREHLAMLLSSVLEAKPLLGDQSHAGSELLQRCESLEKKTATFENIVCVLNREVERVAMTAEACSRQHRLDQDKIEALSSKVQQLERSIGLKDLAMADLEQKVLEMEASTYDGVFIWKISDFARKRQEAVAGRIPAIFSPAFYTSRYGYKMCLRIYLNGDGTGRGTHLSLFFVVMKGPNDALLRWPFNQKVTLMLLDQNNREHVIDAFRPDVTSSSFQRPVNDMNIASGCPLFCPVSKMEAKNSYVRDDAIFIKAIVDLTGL
Assay: median log2 fold change of GCK-ALFA target abundance (FLAG IP / Myc IP barcode read proportion) (log2 ratio); each designed protein is fused to an ALFA-tag nanobody in HEK293 cells to bring the named protein to FLAG-tagged glucokinase (GCK); Myc marks an untargeted standard; higher = target protein stabilised (more abundant)
Conditions: target protein: 3xFLAG-MCP-GCK-ALFA reporter; HEK293 landing pad (RPLP)
Protocol: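 LABEL-seq trans screen in HEK293 landing-pad cells. Each de novo designed 100-aa effector handle, binding the indicated effector (E3 ligase, DUB or autophagy protein), is fused to a constant NbALFA target handle and induced with 2 ug/mL doxycycline. A FLAG-MCP-GCK-ALFA target and a Myc-MCP standard reporter were transfected, and after 48 h circRNA barcodes were recovered by anti-FLAG and anti-Myc IP and sequenced. The value is the median across barcodes (at least 3 per design) of log2(FLAG/Myc read-proportion ratio), with the two transfection replicates pooled. Negative values mean degradation and positive values mean stabilisation of the target.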

Binder	median log2 fold change
B1	-0.43
B2	-0.0673
B3	0.0558
B4	-0.861
B5	-0.841
B6	-0.0407
B7	0.161
B8	0.337
B9	0.222
B10	0.226
B11	0.311
B12	-0.194
B13	0.429
B14	-0.184
B15	-1.01
B16	-1.38
B17	-0.334
B18	0.151
B19	-0.865
B20	0.261
B21	-0.138
B22	0.204
B23	0.469
B24	-0.989
B25	-0.56
B26	0.0947
B27	-0.315
B28	0.214
B29	0.106
